Common to all, as to experiment: DAPPL (digital affinity profiling via proximity ligation, sequencing); 10 mM Tris-HCl pH 7.5, 50 mM NaCl, 1 mM DTT, 4% glycerol, room temperature, 30 min; GST-TFs on glutathione beads, 16-mer random dsDNA library, 0.1% formaldehyde crosslink after washing; high values mean tight binding
Test [1] has as its target T1, FLI1 (Homo sapiens, UniProt Q01543 1-452).
T1 sequence: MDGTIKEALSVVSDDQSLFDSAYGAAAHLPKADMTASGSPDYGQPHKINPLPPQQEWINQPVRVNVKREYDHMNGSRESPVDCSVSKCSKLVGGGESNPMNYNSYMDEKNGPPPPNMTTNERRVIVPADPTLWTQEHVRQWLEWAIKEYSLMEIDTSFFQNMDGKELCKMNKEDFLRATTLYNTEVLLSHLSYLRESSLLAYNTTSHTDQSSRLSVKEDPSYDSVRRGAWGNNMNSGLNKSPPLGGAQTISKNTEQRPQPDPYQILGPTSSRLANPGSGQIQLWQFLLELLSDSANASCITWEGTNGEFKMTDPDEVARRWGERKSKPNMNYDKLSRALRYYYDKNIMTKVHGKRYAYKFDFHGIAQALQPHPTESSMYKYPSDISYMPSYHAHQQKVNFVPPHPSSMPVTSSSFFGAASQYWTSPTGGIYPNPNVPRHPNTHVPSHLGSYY
The settings on record: protein: recombinant; tags: N-terminal GST; dsDNA, one strand shown. Summed up: (§1)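 The binding signal reported is, for every hexamer, its read frequency for a factor over its read frequency for the tag-only sample. Reads came from pools of yeast-expressed, GST-fused human transcription factors on glutathione beads, barcoded with DNA and mixed with that sample, which were incubated with 200 nmole of a random double-stranded 16-mer DNA library in Tris/NaCl/DTT/glycerol buffer at room temperature for 30 min. After washing, the pools were crosslinked with 0.1% formaldehyde, proximity-ligated with BsaI/T4 ligase for 1 h at 37 °C, PCR-amplified and sequenced on an Illumina NextSeq500.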

Test [2] concerns the target T2, ELK1 (Homo sapiens, UniProt P19419 1-428).
T2 sequence: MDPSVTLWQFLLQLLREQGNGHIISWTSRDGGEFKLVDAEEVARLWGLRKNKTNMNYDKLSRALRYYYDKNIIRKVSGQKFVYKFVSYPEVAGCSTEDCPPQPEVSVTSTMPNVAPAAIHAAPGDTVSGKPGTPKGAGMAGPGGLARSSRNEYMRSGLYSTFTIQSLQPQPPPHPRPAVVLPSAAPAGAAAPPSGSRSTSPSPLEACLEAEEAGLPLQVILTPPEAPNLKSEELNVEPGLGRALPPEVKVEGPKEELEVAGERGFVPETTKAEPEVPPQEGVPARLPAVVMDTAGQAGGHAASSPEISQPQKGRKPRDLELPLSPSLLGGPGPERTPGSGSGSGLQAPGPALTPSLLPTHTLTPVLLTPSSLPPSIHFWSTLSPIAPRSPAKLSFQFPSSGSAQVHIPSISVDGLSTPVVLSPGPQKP
As to conditions: protein: recombinant; tags: N-terminal GST; dsDNA, one strand shown. Summed up:
as §1

The target of test [3] is T3, GABPA (Homo sapiens, UniProt Q06546 1-454).
T3 sequence: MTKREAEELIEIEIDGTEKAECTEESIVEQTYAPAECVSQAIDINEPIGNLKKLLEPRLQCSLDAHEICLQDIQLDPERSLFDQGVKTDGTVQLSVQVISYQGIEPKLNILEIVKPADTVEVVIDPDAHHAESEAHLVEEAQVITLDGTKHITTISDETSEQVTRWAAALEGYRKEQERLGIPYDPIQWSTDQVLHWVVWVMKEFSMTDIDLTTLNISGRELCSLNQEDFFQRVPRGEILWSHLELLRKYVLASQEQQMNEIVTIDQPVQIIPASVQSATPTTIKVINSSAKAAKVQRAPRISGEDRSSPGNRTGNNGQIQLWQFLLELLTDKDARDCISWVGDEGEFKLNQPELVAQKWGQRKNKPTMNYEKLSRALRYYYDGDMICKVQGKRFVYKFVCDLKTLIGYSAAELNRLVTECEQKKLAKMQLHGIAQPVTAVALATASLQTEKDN
The settings on record: protein: recombinant; tags: N-terminal GST; dsDNA, one strand shown. Summed up:
as §1

Test [4] addresses T4, ERG (Homo sapiens, UniProt P11308 1-479).
T4 sequence: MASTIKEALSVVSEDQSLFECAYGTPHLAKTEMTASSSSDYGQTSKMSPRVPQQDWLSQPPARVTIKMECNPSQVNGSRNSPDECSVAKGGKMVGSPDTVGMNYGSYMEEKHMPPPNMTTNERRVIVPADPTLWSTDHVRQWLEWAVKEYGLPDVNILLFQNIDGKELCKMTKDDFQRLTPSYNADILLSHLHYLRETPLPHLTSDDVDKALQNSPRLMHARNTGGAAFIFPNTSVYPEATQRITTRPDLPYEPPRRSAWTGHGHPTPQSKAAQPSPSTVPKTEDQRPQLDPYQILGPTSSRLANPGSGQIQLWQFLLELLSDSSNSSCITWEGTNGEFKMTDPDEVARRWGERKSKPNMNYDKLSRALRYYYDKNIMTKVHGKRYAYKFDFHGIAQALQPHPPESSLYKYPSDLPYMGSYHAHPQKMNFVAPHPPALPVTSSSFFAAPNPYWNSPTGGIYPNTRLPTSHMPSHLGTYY
As to conditions: protein: recombinant; tags: N-terminal GST; dsDNA, one strand shown. Summed up:
as §1

Test [5] has as its target ELF1 (Homo sapiens, UniProt P32519 1-619). The settings on record: protein: recombinant; tags: N-terminal GST; dsDNA, one strand shown. The gist of the method:
as §1

The target in test [6] is T5, EHF (Homo sapiens, UniProt Q9NZC4 1-300).
T5 sequence: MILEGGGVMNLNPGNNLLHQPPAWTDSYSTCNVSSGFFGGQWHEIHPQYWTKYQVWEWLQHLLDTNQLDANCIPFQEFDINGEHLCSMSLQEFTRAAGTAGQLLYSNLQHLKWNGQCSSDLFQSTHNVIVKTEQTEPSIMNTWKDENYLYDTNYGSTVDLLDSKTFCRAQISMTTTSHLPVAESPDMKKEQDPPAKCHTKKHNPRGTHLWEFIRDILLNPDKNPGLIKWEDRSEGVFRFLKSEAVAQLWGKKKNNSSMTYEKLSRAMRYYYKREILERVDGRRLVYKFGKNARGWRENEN
The settings on record: protein: recombinant; tags: N-terminal GST; dsDNA, one strand shown. The gist of the method:
as §1

The target in test [7] is SPI1 (Homo sapiens, UniProt P17947 1-270). As to conditions: protein: recombinant; tags: N-terminal GST; dsDNA, one strand shown. Summed up: as §1
The target of test [8] is SPIB (Homo sapiens, UniProt Q01892 1-262). As to conditions: protein: recombinant; tags: N-terminal GST; dsDNA, one strand shown. Summed up: as §1
Chain of SPIB (Q01892 whole entry): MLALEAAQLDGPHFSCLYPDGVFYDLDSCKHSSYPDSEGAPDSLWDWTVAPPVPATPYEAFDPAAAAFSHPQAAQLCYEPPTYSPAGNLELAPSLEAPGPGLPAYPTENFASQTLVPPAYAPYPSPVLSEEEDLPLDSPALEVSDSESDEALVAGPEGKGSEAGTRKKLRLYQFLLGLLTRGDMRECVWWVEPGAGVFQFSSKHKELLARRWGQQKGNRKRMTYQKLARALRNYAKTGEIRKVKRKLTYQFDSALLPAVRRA
For test [9], the target named is T6, ELK3 (Homo sapiens, UniProt P41970 1-407).
T6 sequence: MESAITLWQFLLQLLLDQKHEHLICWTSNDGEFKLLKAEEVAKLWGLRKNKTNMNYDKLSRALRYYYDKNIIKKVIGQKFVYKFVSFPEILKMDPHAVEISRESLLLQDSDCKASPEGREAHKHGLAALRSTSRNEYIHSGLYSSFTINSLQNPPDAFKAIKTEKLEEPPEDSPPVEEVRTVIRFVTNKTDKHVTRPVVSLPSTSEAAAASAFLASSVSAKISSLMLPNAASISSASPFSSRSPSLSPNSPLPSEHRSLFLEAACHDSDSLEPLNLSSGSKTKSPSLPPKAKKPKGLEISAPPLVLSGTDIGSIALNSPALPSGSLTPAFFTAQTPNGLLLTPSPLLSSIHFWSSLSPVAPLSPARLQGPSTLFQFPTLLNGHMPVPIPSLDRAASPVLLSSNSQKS
The settings on record: protein: recombinant; tags: N-terminal GST; dsDNA, one strand shown. Summed up: as §1

In test [10] the target is T7, FEV (Homo sapiens, UniProt Q99581 1-238).
T7 sequence: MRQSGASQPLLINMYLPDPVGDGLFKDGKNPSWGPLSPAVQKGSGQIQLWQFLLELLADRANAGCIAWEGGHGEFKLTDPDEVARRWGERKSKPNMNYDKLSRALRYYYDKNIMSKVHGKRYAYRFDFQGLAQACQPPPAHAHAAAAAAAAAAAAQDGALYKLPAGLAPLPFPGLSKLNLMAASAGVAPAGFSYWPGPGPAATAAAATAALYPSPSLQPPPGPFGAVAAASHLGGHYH
As to conditions: protein: recombinant; tags: N-terminal GST; dsDNA, one strand shown. Summed up: as §1

Test [11] addresses ETV5 (Homo sapiens, UniProt P41161 1-510). The settings on record: protein: recombinant; tags: N-terminal GST; dsDNA, one strand shown. Summed up: as §1
For test [12], the target named is HSF1 (Homo sapiens, UniProt Q00613 1-529). As to conditions: protein: recombinant; tags: N-terminal GST; chain copies: 3; dsDNA, one strand shown. Summed up:
as §1

In test [13] the target is T8, SPIC (Homo sapiens, UniProt Q8N5J4 1-248).
T8 sequence: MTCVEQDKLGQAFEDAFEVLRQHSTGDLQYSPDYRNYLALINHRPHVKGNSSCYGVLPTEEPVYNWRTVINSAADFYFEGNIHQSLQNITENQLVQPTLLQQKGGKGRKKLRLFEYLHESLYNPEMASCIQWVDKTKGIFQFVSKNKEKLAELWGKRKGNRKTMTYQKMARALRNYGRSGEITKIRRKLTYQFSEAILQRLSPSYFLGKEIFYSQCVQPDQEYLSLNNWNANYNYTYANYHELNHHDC
The settings on record: protein: recombinant; tags: N-terminal GST; dsDNA, one strand shown. Summed up:
as §1

For test [14], the target named is ELF4 (Homo sapiens, UniProt Q99607 1-663). The settings on record: protein: recombinant; tags: N-terminal GST; dsDNA, one strand shown. Summed up:
as §1

Test [15] addresses T9, ELK4 (Homo sapiens, UniProt P28324-2 1-405).
T9 sequence: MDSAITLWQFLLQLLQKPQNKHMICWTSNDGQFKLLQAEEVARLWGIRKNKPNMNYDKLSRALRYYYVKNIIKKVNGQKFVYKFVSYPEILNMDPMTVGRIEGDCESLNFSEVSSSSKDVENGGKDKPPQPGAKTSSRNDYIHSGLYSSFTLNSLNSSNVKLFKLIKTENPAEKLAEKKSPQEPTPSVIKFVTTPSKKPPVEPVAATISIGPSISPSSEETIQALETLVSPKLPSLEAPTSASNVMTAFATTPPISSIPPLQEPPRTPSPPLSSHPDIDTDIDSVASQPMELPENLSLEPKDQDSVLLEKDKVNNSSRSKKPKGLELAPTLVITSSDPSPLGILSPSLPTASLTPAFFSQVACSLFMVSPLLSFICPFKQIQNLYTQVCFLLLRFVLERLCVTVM
As to conditions: protein: recombinant; tags: N-terminal GST; dsDNA, one strand shown. The gist of the method: as §1

Test [16] deals with T10, ETV2 (Homo sapiens, UniProt O00321 1-342).
T10 sequence: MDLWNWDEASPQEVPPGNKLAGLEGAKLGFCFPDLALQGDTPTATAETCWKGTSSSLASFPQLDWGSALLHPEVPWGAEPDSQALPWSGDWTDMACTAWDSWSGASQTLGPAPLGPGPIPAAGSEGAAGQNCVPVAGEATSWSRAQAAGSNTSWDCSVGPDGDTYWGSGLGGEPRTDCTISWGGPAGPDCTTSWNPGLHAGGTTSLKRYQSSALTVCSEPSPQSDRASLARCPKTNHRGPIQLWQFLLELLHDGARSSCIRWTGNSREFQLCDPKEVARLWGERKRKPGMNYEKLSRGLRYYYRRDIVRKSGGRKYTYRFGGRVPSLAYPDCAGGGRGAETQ
The settings on record: protein: recombinant; tags: N-terminal GST; dsDNA, one strand shown. Summed up:
as §1

Test [17] has as its target T11, ELF3 (Homo sapiens, UniProt P78545 1-371).
T11 sequence: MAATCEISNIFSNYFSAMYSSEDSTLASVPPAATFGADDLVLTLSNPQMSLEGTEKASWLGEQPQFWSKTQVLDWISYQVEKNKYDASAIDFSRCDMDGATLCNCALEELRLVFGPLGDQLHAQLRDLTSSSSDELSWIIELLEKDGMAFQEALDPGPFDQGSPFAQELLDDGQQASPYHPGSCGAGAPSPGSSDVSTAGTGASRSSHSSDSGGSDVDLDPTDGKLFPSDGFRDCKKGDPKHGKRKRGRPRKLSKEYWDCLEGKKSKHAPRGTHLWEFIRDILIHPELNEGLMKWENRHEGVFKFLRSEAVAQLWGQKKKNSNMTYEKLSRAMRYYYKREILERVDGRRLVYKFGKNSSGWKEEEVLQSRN
As to conditions: protein: recombinant; tags: N-terminal GST; dsDNA, one strand shown. Summed up:
as §1

The target of test [18] is CRX (Homo sapiens, UniProt O43186 1-299). The settings on record: protein: recombinant; tags: N-terminal GST; dsDNA, one strand shown. The gist of the method:
as §1

Test [19] has as its target ETV1 (Homo sapiens, UniProt P50549 1-477). The settings on record: protein: recombinant; tags: N-terminal GST; dsDNA, one strand shown. Summed up:
as §1

Chain of ETV5 (P41161 whole entry): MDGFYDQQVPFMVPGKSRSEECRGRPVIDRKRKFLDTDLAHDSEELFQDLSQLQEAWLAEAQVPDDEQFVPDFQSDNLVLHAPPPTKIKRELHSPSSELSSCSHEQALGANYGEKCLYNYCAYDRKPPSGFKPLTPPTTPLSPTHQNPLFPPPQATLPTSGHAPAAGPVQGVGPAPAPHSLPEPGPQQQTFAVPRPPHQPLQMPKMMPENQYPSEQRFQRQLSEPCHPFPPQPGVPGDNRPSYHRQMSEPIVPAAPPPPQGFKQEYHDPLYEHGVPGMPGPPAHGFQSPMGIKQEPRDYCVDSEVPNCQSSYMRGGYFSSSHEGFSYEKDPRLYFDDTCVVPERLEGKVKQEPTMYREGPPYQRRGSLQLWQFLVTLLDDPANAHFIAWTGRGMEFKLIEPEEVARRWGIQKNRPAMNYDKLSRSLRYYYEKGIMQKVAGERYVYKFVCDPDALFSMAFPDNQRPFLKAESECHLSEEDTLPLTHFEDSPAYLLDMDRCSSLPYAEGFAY
Chain of HSF1 (Q00613 whole entry): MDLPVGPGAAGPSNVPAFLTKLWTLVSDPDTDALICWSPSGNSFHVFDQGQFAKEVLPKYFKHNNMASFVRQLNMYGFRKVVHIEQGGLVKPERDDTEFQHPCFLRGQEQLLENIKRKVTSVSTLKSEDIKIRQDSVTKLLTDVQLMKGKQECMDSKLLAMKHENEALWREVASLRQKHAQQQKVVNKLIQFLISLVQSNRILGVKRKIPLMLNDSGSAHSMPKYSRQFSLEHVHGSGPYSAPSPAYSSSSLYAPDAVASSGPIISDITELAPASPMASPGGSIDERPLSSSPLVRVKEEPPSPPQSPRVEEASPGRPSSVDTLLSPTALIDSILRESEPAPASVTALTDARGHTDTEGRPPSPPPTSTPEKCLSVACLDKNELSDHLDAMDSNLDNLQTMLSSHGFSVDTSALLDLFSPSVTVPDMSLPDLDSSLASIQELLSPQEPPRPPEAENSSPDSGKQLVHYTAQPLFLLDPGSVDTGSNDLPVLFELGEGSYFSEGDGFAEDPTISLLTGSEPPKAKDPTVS
Chain of ELF4 (Q99607 whole entry): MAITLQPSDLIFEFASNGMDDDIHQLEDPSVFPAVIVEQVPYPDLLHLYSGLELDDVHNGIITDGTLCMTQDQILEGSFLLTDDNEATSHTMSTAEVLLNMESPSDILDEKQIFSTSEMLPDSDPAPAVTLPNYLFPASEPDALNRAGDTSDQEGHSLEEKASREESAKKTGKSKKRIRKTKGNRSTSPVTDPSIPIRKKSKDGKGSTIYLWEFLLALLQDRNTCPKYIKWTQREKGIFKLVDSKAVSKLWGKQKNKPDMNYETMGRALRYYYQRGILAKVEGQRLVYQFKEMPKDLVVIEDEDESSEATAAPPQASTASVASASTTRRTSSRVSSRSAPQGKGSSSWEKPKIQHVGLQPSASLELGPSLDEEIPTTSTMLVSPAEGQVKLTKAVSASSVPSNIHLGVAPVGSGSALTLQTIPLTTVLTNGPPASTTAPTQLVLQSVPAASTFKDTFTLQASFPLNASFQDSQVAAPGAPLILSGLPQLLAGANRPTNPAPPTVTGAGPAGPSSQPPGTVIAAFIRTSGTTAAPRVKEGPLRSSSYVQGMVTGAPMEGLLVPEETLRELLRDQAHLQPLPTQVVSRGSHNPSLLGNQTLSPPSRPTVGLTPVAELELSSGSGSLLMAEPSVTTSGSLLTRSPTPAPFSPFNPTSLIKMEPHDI
Chain of ETV1 (P50549 whole entry): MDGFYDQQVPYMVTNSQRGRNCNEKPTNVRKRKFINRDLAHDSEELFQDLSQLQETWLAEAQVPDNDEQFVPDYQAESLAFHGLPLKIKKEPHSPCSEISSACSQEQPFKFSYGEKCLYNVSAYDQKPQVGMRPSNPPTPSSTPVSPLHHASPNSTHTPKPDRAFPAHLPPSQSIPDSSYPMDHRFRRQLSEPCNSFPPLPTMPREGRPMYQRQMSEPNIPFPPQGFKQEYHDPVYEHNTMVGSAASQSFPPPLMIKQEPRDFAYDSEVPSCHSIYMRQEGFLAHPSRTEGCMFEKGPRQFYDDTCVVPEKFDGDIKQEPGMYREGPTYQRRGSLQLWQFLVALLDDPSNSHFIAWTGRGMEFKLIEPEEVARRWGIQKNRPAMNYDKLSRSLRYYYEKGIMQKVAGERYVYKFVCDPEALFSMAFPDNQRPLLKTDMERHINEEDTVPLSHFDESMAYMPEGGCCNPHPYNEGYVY
Chain of ELF1 (P32519 whole entry): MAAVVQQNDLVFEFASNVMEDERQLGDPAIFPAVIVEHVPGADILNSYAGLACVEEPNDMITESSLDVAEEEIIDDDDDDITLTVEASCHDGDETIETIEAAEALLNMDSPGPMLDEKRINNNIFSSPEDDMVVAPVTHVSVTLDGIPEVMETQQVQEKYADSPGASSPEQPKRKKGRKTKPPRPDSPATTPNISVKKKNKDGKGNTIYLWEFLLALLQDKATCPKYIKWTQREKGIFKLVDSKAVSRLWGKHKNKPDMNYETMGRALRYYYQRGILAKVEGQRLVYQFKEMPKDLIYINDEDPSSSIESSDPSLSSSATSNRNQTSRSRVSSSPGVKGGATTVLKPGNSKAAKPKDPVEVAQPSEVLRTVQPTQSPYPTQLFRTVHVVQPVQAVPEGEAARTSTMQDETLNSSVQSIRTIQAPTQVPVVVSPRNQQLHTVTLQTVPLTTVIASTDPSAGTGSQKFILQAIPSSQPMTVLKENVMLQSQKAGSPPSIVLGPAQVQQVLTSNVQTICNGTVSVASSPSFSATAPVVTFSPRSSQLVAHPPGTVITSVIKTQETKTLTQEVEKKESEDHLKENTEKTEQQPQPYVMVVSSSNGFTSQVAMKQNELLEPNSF
Chain of CRX (O43186 whole entry): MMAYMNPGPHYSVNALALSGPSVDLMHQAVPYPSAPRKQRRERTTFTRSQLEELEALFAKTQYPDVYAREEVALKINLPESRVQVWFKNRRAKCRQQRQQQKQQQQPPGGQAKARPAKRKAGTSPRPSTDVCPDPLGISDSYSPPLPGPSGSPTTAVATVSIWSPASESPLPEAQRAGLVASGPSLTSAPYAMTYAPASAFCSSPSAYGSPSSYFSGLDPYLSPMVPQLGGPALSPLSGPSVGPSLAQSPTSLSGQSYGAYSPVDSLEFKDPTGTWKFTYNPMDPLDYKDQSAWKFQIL

As to TATTTC, the binding signal in test [1] was 2.04 fold enrichment (6-mer frequency, TF over GST control); in test [2] it was 2.09 fold enrichment (6-mer frequency, TF over GST control); in test [3] it was 2.06 fold enrichment (6-mer frequency, TF over GST control); in test [4], 2.32 fold enrichment (6-mer frequency, TF over GST control); in test [5], 2.06 fold enrichment (6-mer frequency, TF over GST control); in test [6] it was 2.21 fold enrichment (6-mer frequency, TF over GST control). The binding signal in test [7] is 2.02 fold enrichment (6-mer frequency, TF over GST control); in [8], 2.19 fold enrichment (6-mer frequency, TF over GST control); in [9], 2.21 fold enrichment (6-mer frequency, TF over GST control); in [10], 2.32 fold enrichment (6-mer frequency, TF over GST control); in [11] it was 2.13 fold enrichment (6-mer frequency, TF over GST control); in [12], 1.69 fold enrichment (6-mer frequency, TF over GST control). Also, the binding signal in test [13] is 2.38 fold enrichment (6-mer frequency, TF over GST control); in test [14], 2.01 fold enrichment (6-mer frequency, TF over GST control); in [15] it was 2.24 fold enrichment (6-mer frequency, TF over GST control); in [16], 2.11 fold enrichment (6-mer frequency, TF over GST control); in test [17], 2.09 fold enrichment (6-mer frequency, TF over GST control); in test [18] it was 1.64 fold enrichment (6-mer frequency, TF over GST control). Further, the binding signal in [19] was 2.14 fold enrichment (6-mer frequency, TF over GST control).

(Values after PMC7862700, “An all-to-all approach to the identification of sequence-specific readers for epigenetic DNA modifications on cytosine”.)
